In PubChem BioAssay AID1508637 (National Center for Advancing Translational Sciences (NCATS), 2021):
Records with an inconclusive call do not appear. Activity calls are given as the source filed them. The call rests on the fitted dose curve; in most records, active means well fitted inhibition curve with a large enough effect; inconclusive means small, poorly fitted or top-dose-only effect; inactive means flat fitted curve, though single readings scatter. Starred links: 1 amine or outer side, 2 acyl side, 3 side chain; linkers in the order of their positions; H or OH if unused. Non-standard residues stand in square brackets, D forms with d. Residues, ends and D or L forms follow the SMILES beside them. X1 = O=C([C@@H](CC(O)CCl)O[*:1])[*:2]; aIle = CC[C@@H](C)[C@H](N)C(=O)O; NMeV = CN[C@H](C(=O)O)C(C)C; NMeA = CN[C@@H](C)C(=O)O; βAla = NCCC(=O)O

assay: qHTS for characterization and localization of zebrafish homologs of the human ABCB1 multidrug transporter: empty vector transfected cells; settings: empty vector transfected control cells, CellTiter-Glo luminescence viability, 72 h
Description: The zebrafish has emerged as a potential model to study the blood-brain barrier (BBB) given its similarities with mammalian systems. However, little information has been available with regard to homologous ATP-binding cassette transporters expressed at the zebrafish BBB. Two transporters that are highly expressed at the human BBB are P-glycoprotein (P-gp, encoded by the ABCB1 gene) and ABCG2 (encoded by the ABCG2 gene). In this study, we focus on characterization of P-gp homologs in the zebrafish, which has two genes that are homologous to human ABCB1 - abcb4 and abcb5. We generated stably-transfected cell lines to determine their substrate specificities. […] Zebrafish abcb4 also colocalized with claudin 5 expression in brain endothelial cells.
A high-throughput screen was performed as previously described on empty vector transfected cells, P-gp-overexpressing MDR-19 cells and cells transfected with full-length zebrafish abcb4 (ZF Abcb4) or abcb5 (ZF Abcb5). Briefly, cells were plated into 1536-well plates at a density of 500 cells/well in 5 uL media. P-gp substrate compounds (approximately 90) selected from our previous study were then added at varying concentrations using a 1536-head pin tool (Kalypsis, San Diego, CA) and plates were incubated at 37C in 5% CO2 for 72 h. CellTiter-Glo reagent (Promega) was dispensed into the wells, incubated for 5 min and luminescence was read on a ViewLux instrument (Perkin-Elmer).
Cytotoxic compounds were defined as those that yielded a curve class of -1.1, -1.2, -2.1, -2.2, -2.3, or -2.4, a maximum response of >50% and an AC50 of < 10 uM. All compounds from screening analysis were tested in Vector (empty vector control), MDR-19 (P-gp overexpressing), zebrafish abcb4 (ZF Abcb4) and abcb5 (ZF Abcb5) expression cell lines.
1. Tobie D Lee, Olivia W Lee, Kyle R Brimacombe, Lu Chen, Rajarshi Guha, Sabrina Lusvarghi, Bethilehem G Tebase, Carleen Klumpp-Thomas, Robert W Robey, Suresh V Ambudkar, Min Shen, Michael M Gottesman, Matthew D Hall. A High-Throughput Screen of a Library of Therapeutics Identifies Cytotoxic Substrates of P-glycoprotein. […]

SMILES	Potency
C[C@@H]1[C@@H](CC(C[C@H]2O[C@@H]3O[C@]4(C)CC[C@@H]5[C@H](C)CC[C@@H]([C@H]2C)[C@@]35OO4)C[S+](=O)([O-])c2ccc(COC(=O)N(C)C)cc2)O[C@@H]2O[C@]3(C)CC[C@H]4[C@H](C)CC[C@@H]1[C@@]24OO3 (stereo partly drawn)	264 nM (active)
CC[C@@H](C)[C@@H]1NC(=O)[C@@H]2CCCN2C(=O)[C@@H](CC(O)CCl)OC(=O)CCNC(=O)[C@H](C)N(C)C(=O)[C@H](C(C)C)N(C)C1=O (stereo partly drawn) (cyclo([NMeA][βAla][X1]P[aIle][NMeV]))	1390 nM (active)
C=CCON=C(C[C@H]1O[C@@H]2O[C@]3(C)CC[C@@H]4[C@H](C)CC[C@@H]([C@H]1C)[C@@]24OO3)[C@H]1O[C@@H]2O[C@]3(C)CC[C@H]4[C@H](C)CC[C@@H]([C@@H]1C)[C@@]24OO3	187 nM (active)
